From PubChem
Shown are actives, neighbours in structure and some others; about 6.5% of the full set was active somewhere.
Marburg entry inh – blocks Marburg virus binding to or entry into cells. Potency, µM (series often up to 37.8 µM), for inactives: at the highest dose activity change, negative = inhibition, usual class: inhibitors. 1.8% of 300,000 active. Marburg virus pseudotyped entry inhibition, cell reporter. AID 540276; calls by dose curve; tested in HEK293 cells; note: potency is the fitted concentration of half-maximal effect
FMDV antiviral – foot and mouth disease virus antiviral activity; FMDV antiviral cell-based qHTS; Potency, µM (highest dose often 57.9 µM), for the others: at the top dose activity change, negative = inhibition, most hits filed as inhibitors; 1.2% of 410,000 active; AID 1159524; calls by dose curve; tested in HEK293T cells; note: read-out not given here; potency is the fitted concentration of half-maximal effect; nearly all actives have a fitted effect of over 45% in size
HCMV inh – human cytomegalovirus inhibition. HFF cells, HCMV-luciferase reporter, 72 h; stronger effect = lower value. activity change, negative = inhibition, % at 57.5 µM. 4.5% of 410,000 active; in the data active = activity change below about -60%; inconclusive = no clear call, values can overlap the other calls; inactive = above about -39%
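Human foreskin fibroblasts infected with luciferase-reporter HCMV at MOI 1 PFU/cell, compounds at two doses. Luciferase measured 72 h post infection; normalized to buffer-only basal and Salinomycin (10uM) controls.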
Vaccinia Venus – inhibitors of vaccinia virus (Venus reporter) | Vaccinia virus Venus reporter expression, fluorescence | 0.46% of 330,000 active | Potency, µM (series often up to 36.5 µM), for inactives: top-dose activity change, negative = inhibition, most hits filed as inhibitors | AID 720580; calls by dose curve; tested in A549 cells; note: potency is the fitted concentration of half-maximal effect; nearly all actives have a fitted effect of over 30% in size
LASV entry inh – blocks Lassa virus binding to or entry into cells; Lassa virus pseudotype entry inhibition, cell reporter; Potency, µM (series often up to 37.9 µM), for the others: at the highest dose activity change, negative = inhibition, hits mostly inhibitors; 1.2% of 300,000 active; calls by dose curve; tested in HEK293 cells; note: potency is the fitted concentration of half-maximal effect; nearly all actives have a fitted effect of over 50% in size
Vaccinia mCherry – vaccinia inhibition (mCherry reporter); Vaccinia virus mCherry reporter infection, fluorescence; Potency, µM (doses to about 36.5 µM), without a hit: top-dose activity change, negative = inhibition, hits mostly inhibitors; 0.63% of 310,000 active; AID 720579; calls by dose curve; tested in A549 cells; note: potency is the fitted concentration of half-maximal effect; nearly all actives have a fitted effect of over 35% in size
* marks the source's active call; other numbers are inactive results; i = inactive; ? = inconclusive; · = not tested or not shown; [ ] = another dose, or the depositor's remark. % is set by controls: 0 for no effect and ±100 for the full control effect.

SMILES	Marburg entry inh	FMDV antiviral	HCMV inh	Vaccinia Venus	LASV entry inh	Vaccinia mCherry
C=CCN(CC=C)C[C@@H]1CSCCS(=O)(=O)N1	·	·	10.2	·	·	·
CC(C)c1ccccc1OCC(=O)NCC(c1cccs1)N1CCOCC1 (stereo unspecified)	?	31.6µM*	-15.4	?	-19.6%	·
C/C(CCc1ccccc1)=N\NC(=O)COc1ccccc1C	?	-1.1%	26.3	-3.7%	·	i
C=CC[C@]12CC=CC(=O)[C@@]1(O)O[C@H](c1ccc(OC)c(OC)c1)[C@H]2C	·	20µM*	-8.9	-19.1%	·	-21.9%
C=CCN(c1ccccc1)S(=O)(=O)c1cccc(C(=O)NC2CCN(Cc3ccccc3)CC2)c1	?	?	-64.6*	?	?	?
Cc1ccccc1C(=O)N1CCN(c2ncnc3c2cnn3-c2ccccc2)CC1	?	20µM*	?	·	-14.8%	·
S=c1sc2c(N3CCN(Cc4ccccc4)CC3)ncnc2n1-c1ccccc1	?	28.2µM*	-9.9	18.6%	-8.9%	·
O=C(O)CSCC(=O)Nc1ccc(C2CCCCC2)cc1	?	1.12µM*	-92.0*	-10.2%	?	-7.4%
O=S(=O)(c1ccc(C(F)(F)F)cc1)N1CCN(c2nc(-c3ccccc3)nc3ccccc23)CC1	·	·	·	-10.8%	·	-13.9%
COc1ccc(CCN2CCCC(CN(C)Cc3cc(OC)c(OC)c(OC)c3)C2)cc1 (stereo unspecified)	?	-10.4%	26.3	-12.7%	?	-17.0%
O=C(/C=C/c1ccc(Br)cc1)c1ccc(NC2=NCCCS2)cc1	?	15.8µM*	-100.2*	·	?	·
COc1cccc(/C=N/Nc2ncccc2[N+](=O)[O-])c1OC	1.58µM*	7.08µM*	66.4	-24.4%	?	-26.0%
Cc1nn(C)c(Cl)c1NC(=O)OCc1ccc(Cl)cc1Cl	?	?	-95.6*	-22.0%	-25.4%	-9.5%
CC1C/C(=C/c2ccncc2)C(=O)/C(=C/c2ccncc2)C1 (stereo unspecified)	·	10µM*	-100.7*	·	·	·
Cc1nnsc1NC(=O)OCc1ccc(Cl)cc1Cl	2.1%	0.0%	9.0	-12.3%	3.3%	·
Cc1ccc2c(CC(=O)OCc3nc(N)nc(Nc4ccccc4C)n3)coc2c1	14.6µM*	-5.7%	-28.0	·	-3.0%	·
O=C(/C=C1\NC2(CCCC2)Cc2ccccc21)N1CCOCC1	-10.0%	?	-22.9	-17.6%	-13.8%	·
Cc1ccc(-n2c(SCC(=O)N3CCCc4ccccc43)nnc2-c2cccnc2)c(C)c1	-17.3%	-19.3%	?	-7.0%	8.4%	i
COc1cc(/C=C/C(=O)OC2CC3CCC2(C)C3(C)C)ccc1O (stereo unspecified)	·	17.2%	-102.6*	-8.7%	·	-2.1%
C[C@H](CO)N1C[C@H](C)[C@H](CN(C)S(=O)(=O)c2cn(C)cn2)Oc2ccc(NC(=O)Nc3ccc(C(F)(F)F)cc3)cc2CC1=O	·	0.0%	?	-26.8%	·	i
O=C(CCCOc1ccc(Cl)cc1Cl)N/N=C/c1ccc(Cl)cc1	?	-2.5%	23.9	-11.5%	?	-21.9%
NCCNC(=O)c1c(O)c2cccc3c2n(c1=O)CCC3	10µM*	-25.2%	13.5	-7.0%	8.3%	-0.4%
Cc1ccc(-c2nnn(CC(=O)N(CC(=O)NC3CCCC3)c3cccc(F)c3)n2)o1	-6.6%[46.1 µM]	10.7%	-85.5*	13.8%	-4.5%[46.1 µM]	-4.6%
COCCNc1nc(-c2ccccc2Cl)nc2ccccc12	·	-19.0%	·	·	·	·
CCN(C(=O)Cn1nc(Cc2ccncc2)c2ccccc2c1=O)c1cccc(C(F)(F)F)c1	-1.4%[46.1 µM]	-15.4%	-34.5	-13.0%	8.4%[46.1 µM]	-14.4%
SMILES	Marburg entry inh	FMDV antiviral	HCMV inh	Vaccinia Venus	LASV entry inh	Vaccinia mCherry
COc1ccc(Cl)cc1N1C(=O)[C@@H]2C[C@H]1CN2Cc1nc2ccccc2nc1C	·	4.5%	·	9.7%	·	-5.8%
O=S(=O)(Nc1ccc(-c2ccc(N3CCCC3)nn2)cc1)c1ccc(OC(F)(F)F)cc1	·	19.6%	28.3	-17.3%	?	-15.3%
O=C1CCC[C@H]2C[C@@H](O)CC[C@]23CCCN13	·	·	15.5	·	·	·
Cc1ccc(C)c(OCCCCN2CCCCC2)c1	·	-15.8%	48.7	·	·	·
Cc1ccccc1CN1CCN(c2ncc(C(=O)NCCN(C)C)s2)C1=O	·	·	-18.2	·	·	·
Cn1c(C(=O)NCc2cccs2)cc2oc3ccccc3c21	0.447µM*	12.0%	-79.9*	-2.5%	0.501µM*	10µM*
